# Hit rate of the full screen: of about 1,200 compounds, about 110 (9.2%) were called active. Another 8% or so got no clear call; they are omitted.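 The calls were made as follows: active = pathway reporter half-maximal dose under half the control reporter's, or control reporter unaffected while pathway reporter is inhibited; inconclusive = either signal flat at 30 to 70% inhibition or poorly fitted; inactive = the rest.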 A selection follows. Results with a measured potency or affinity are listed apart.
# Assay: TES1-eGFP NF-kB reporter inhibition versus Tet-On dsRED, dose response, selectivity assay for LMP1 NF-kB inhibitor project, imaging, HEK293T, dual-color eGFP/dsRED, cherry-picks (AID 588398)
# Conditions: 48 h; HEK293T Tet-On dsRED counter-screen channel, at 19.5 µM (top of the series)
row,Structure (SMILES),outcome
1,CC1CC(C)C(=O)C(C(CC2CC(=O)NC(=O)C2)OC(=O)CC(=O)c2ccccc2)C1 (stereo not given),inactive
2,COc1cc(C(c2sc3nc(C)nn3c2O)N2CCc3ccccc3C2)cc(OC)c1OC (stereo not given),inactive
3,CCOc1ccccc1NC(=O)Cn1c(=O)sc2ccccc21,inactive
4,O=C(NC(c1ccc(Cl)cc1)c1cc(Cl)c2cccnc2c1O)c1cccnc1 (stereo not given),inactive
5,CCOc1cc(Br)cc(/C=N/NC(=O)c2cccnc2)c1O,inactive
6,Cc1cc(N2CCOCC2)c2c(N)c(Br)cc(C)c2n1,inactive
7,CC1CC(C)CN(S(=O)(=O)c2ccc(NC(=O)CCN3C(=O)C4CC=CCC4C3=O)cc2)C1 (stereo not given),inactive
8,CCN(CC)S(=O)(=O)c1cccc(-n2c(O)c(C=Nc3ccccc3C(=O)O)c3ccccc3c2=O)c1,inactive
9,Cc1ccc(CN2C(=O)CCC2C(=O)NCCCN2CCC(C)CC2)cc1 (stereo not given),inactive
10,Cn1cc(SCC(=O)NCC2CCCO2)c2ccccc21 (stereo not given),inactive
11,O=Cc1ccc(-c2cccs2)s1,inactive
12,COc1ccc(NC(=O)CCS(=O)(=O)c2ccc3c(c2)CCN3C(C)=O)cc1,inactive
13,C=CCn1c(C)c(C(C)=O)c(N2CCN(C(c3ccccc3)c3ccccc3)CC2)nc1=S,inactive
14,O=C(N/N=C/c1cccs1)c1n[nH]c2c1CCCC2,inactive
15,COc1cc2oc(=O)cc(-c3ccc(-c4ccc(N(C)C)cc4)cc3)c2c(OC)c1OC,inactive
16,COc1ccc(C(=O)NCCNc2nc3cc(C)c(C)cc3cc2C)cc1,inactive
17,COc1ccc(C=Cc2ccc3ccccc3n2)c(OC)c1,inactive
18,O=C(c1sc2cc([N+](=O)[O-])ccc2c1Cl)N1CCOCC1,inactive
19,O=C(N/N=C/c1sc2ccccc2c1O)c1cccc2ccccc12,inactive
20,COc1cccc(C(=O)CC(=O)C(=O)Nc2ccc(C)cc2Cl)c1,inactive
21,COc1ccc(NC2=NCC(Cc3ccc(Br)cc3)S2)cc1 (stereo not given),inactive
22,O=C(O)c1ccc(C=NNC(=O)c2cccc3ccccc23)cc1,inactive
23,O=C(N/N=C/c1ccc(O)cc1O)c1ccc(CN2C(=O)c3cccc4cccc2c34)cc1,inactive
24,O=c1oc2ccccc2c(O)c1/C=N/c1ccccn1,inactive

row,Structure (SMILES),outcome
1,Cc1nnc(NC(=O)CSc2nnc(Cc3cccn3C)n2CCc2ccccc2)s1,inactive
2,COc1ccc(O)c(/C=N/NC(=O)c2ccc(OCc3cccc(Br)c3)cc2)c1,inactive
3,Cc1cccc(/C=N/NC(=O)CNc2cccc3ccccc23)n1,inactive
4,CCOc1ccc(OCc2cccc(C(=O)N3CCCC3)c2)cc1,inactive
5,O=C(O)c1c2c(nc3ccccc13)/C(=C/c1ccc(O)cc1)CC2,inactive
6,O=[N+]([O-])c1ccc(O)c(/C=N/Nc2ncnc3c2cnn3-c2ccccc2)c1,inactive
7,COc1cccc(/C=N/Nc2ncnc(Cl)c2N)c1O,inactive
8,O=C(/C=C/Nc1cccc(C(F)(F)F)c1)C(F)(F)F,inactive
9,CSc1ccccc1OCc1cc(C(=O)N2CCC[C@H]2C(N)=O)no1,inactive
10,Cc1ccc(C(=O)Nc2ccc3ncccc3c2)cc1,inactive
11,Cc1nnc(SCC(=O)N2CCC(c3noc4ccc(F)cc34)CC2)s1,inactive
12,NC(=O)c1sc2nc3c(c(-c4cccs4)c2c1N)CCCCC3,inactive
13,O=C1c2ccccc2C(O)N1Cc1ccccc1 (stereo not given),inactive
14,S=C1SCN(Cc2ccccc2)CN1Cc1ccco1,inactive
15,Cc1[nH]n(-c2ccc(Br)cc2)c(=O)c1/C=N/NC(=O)c1ccccc1,inactive
16,Cc1cc(C(=O)CSc2nnc(-c3cccs3)o2)c(C)n1-c1ccccc1,inactive
17,CC1=C(C(=O)OCc2ccc3c(c2)OCO3)C(c2ccc(Cl)cc2)NC(=O)N1 (stereo not given),inactive
18,CC(=O)Oc1ccc(C(=O)Nc2cccnc2)cc1,inactive
19,O=C(O)c1cccc(Nc2ccnc(Nc3cccc(C(=O)O)c3)n2)c1,inactive
20,O=C(CN1C(=O)c2ccccc2S1(=O)=O)Nc1ncc(Cl)cc1Cl,inactive
21,Oc1[nH]c2ccccc2c1N=Nc1c(F)c(F)c(Cl)c(F)c1F,inactive
22,CN(C)c1ccc(-c2nc3ccccc3n2C)cc1,inactive
23,COc1ccc(C(=O)N=c2nc3ccccn3s2)cc1,inactive
24,COc1ccc(C(Nc2ccccn2)c2oc(CO)cc(=O)c2O)cc1 (stereo not given),inactive

row,Structure (SMILES),outcome
1,C[C@@H]1CN([C@@H](C)CO)C(=O)c2cc(NC(=O)Nc3ccccc3)ccc2O[C@H]1CN(C)C(=O)Nc1cccc2ccccc12,inactive
2,CCCCC(=O)NC(c1ccc(OC)c(OC)c1)c1ccc2cccnc2c1O (stereo not given),inactive
3,CCCC(=O)NC(c1ccc(C(C)C)cc1)c1ccc2cccnc2c1O (stereo not given),inactive
4,CCCC(=O)NC(c1ccc(C)cc1)c1ccc2cccnc2c1O (stereo not given),inactive
5,CCC(=O)NC(c1ccc(C)cc1)c1ccc2cccnc2c1O (stereo not given),inactive
6,COc1cccc(C2=CC(=O)C[C@H](c3ccc4c(c3)OCO4)C2)c1,inactive
7,C[C@@H]1CN([C@@H](C)CO)S(=O)(=O)c2ccc(/C=C/c3ccccc3)cc2O[C@@H]1CN(C)Cc1ccc(C(=O)O)cc1,inactive
8,CCCCCN=Cc1c(C)[nH]n(-c2nc3ccccc3s2)c1=O,inactive
9,O=C(OCc1nc2ccccc2s1)[C@@H]1CCCN1S(=O)(=O)c1ccccc1F,inactive
10,CCOc1ccc(N(C(C)C(=O)N2CCCCCC2)S(C)(=O)=O)cc1 (stereo not given),inactive
11,CCSc1nnc(NC(=O)CSc2nnc(-c3c[nH]c4ccccc34)n2CC)s1,inactive
12,O=C(/C=C1\NC2(CCCC2)Cc2ccccc21)C(=O)N/N=C/c1ccccc1O,inactive
13,CCSc1nc2ccc(OC)cc2cc1C#N,inactive
14,O=C(C1CCCCC1)N1CCN(c2ncccn2)CC1,inactive
15,COC(=O)c1[nH]c2ccc(C)cc2c1NC(=O)NC1CCCCC1,inactive
16,O=C1c2ccccc2C(=O)c2cc(N3CCCCC3)ccc21,inactive
17,N/C(=N\OC(=O)c1ccccc1)c1ccccn1,inactive
18,O=C(Nc1ccc(Cl)cc1)Nc1nnc(CSCc2ccc(Cl)cc2)s1,inactive
19,Nc1ccn(C2CCCO2)c(=O)n1 (stereo not given),inactive
20,COc1ccc(C(=O)Nc2nnc(SCC(=O)NC3CC3)s2)cc1,inactive
21,CCOc1ccc(C(=O)Nc2nnc(SCC(=O)NCC3CCCO3)s2)cc1 (stereo not given),inactive
22,CSc1nc(C)cc(C)c1C#N,inactive

# From PubChem BioAssay AID588398 (Broad Institute, 2011)
